Hits are enriched below; roughly 1.4% of the tested compounds scored in any of these assays.
FBPA Giardia inh – inhibitors of Giardia lamblia fructose-1,6-bisphosphate aldolase; 290,000 tested, 0.71% active; Potency, µM (top dose mostly 59.6 µM), for the others: at the top dose activity, negative = inhibition, hits mostly inhibitors; purified Giardia FBPA; A8B2U2; note: nearly all actives have a fitted effect of over 55% in size
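Giardia FBPA (40 nM reagent) was preincubated 10 min at RT with compound (up to 57.5 uM final), then substrate plus GAPDH/TPI/NAD/arsenate coupling system with diaphorase/resazurin was added; resorufin fluorescence (525/598 nm) was read after 20 min.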
LmPK inh – blocks Leishmania mexicana pyruvate kinase activity; Q27686; purified LmPK, Kinase-Glo ATP luminescence, 1 h; Potency, µM (highest dose often 57.5 µM), for the others: at the top dose activity change, negative = inhibition, most hits filed as inhibitors; 290,000 tested, 0.37% active
Target sequence (Q27686 whole entry, looked up): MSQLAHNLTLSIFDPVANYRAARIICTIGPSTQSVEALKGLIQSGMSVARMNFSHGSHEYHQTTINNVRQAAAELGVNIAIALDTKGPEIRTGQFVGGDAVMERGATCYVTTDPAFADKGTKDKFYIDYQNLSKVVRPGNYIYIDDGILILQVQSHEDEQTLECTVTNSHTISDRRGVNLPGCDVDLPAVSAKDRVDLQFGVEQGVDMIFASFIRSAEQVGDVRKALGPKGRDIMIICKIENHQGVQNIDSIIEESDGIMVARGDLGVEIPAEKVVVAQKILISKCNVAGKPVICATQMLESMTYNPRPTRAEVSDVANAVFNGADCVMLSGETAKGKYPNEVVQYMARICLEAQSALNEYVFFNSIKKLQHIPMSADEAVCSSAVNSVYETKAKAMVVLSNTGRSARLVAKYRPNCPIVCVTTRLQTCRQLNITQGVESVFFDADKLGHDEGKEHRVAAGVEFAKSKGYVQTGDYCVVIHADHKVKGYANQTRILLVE
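ATP generated from ADP (0.1 mM) and PEP (0.5 mM) by 0.1 nM LmPK over 1 h at room temperature (pH 7.2 imidazole buffer) was detected by coupled luciferase luminescence. Values were normalized to uninhibited and no-enzyme wells.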
AmpC no deterg – inhibitors of E. coli AmpC beta-lactamase without detergent; P00811; AmpC nitrocefin hydrolysis, absorbance 480 nm, 0.0001% Triton; Potency, µM (titrated, usually from 57.1 µM), without a hit: at the top dose activity change, negative = inhibition, most hits filed as inhibitors; 330,000 tested, 0.52% active;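 note: plate controls were no compound for no effect and no enzyme for full effect; nearly all actives have a fitted effect of over 20% in size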
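AmpC (5.3 nM in the dispensed reagent) in 20 mM phosphate pH 7.0 with 0.01% (detergent screen) or 0.0001% Triton X-100 was preincubated with compounds for 15 min at room temperature. Nitrocefin was then added from an 800 uM solution, and hydrolysis was followed at 480 nm.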
AmpC inh detg – blocks E. coli AmpC beta-lactamase in detergent assay; AmpC hydrolysis of nitrocefin, absorbance 480 nm, 0.01% Triton; AID 485294; Potency, µM (highest dose often 114 µM), for inactives: at the highest dose activity change, negative = inhibition, hits mostly inhibitors; 370,000 tested, 0.041% active;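 note: 0% = no-compound wells and -100% = no-enzyme wells; nearly all actives have a fitted effect of over 25% in size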
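20 mM phosphate pH 7.0 + 0.01% (detergent screen) or 0.0001% Triton X-100; 5.3 nM AmpC reagent; cpd preinc 15 min RT; nitrocefin (800 uM stock) to start; A480 q20 s × 4 min; Activity was normalised to no-enzyme and no-compound control wells.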
RE007 growth inh – less growth of the S. pombe RE007 Vpr strain; 360,000 tested, 0.21% active; S. pombe RE007 Vpr strain, BacTiter-Glo ATP luminescence, 24 h; Potency, µM (titrated, usually from 92.2 µM), for the others: at the top dose activity change, negative = less growth, actives largely listed as inhibitors; active = well fitted falling curve with a large enough effect; inconclusive = small, poorly fitted or top-dose-only effect; inactive = no such curve, though single readings can be large or run the other way; note: nearly all actives have a fitted effect of over 50% in size
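Fission yeast RE007 carrying one integrated HIV-1 vpr copy, seeded at OD 0.01 in PMG+AL medium with 23 nL pinned compound. Grown 24 h at 30 degrees; viability read by BacTiter-Glo luminescence after 5 min.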
Tb PYK inh – T. brucei pyruvate kinase inhibition; 410,000 tested, 0.12% active; AID 624173; Potency, µM (doses to about 76.8 µM), without a hit: at the top dose activity, negative = inhibition, hits mostly inhibitors; TbPYK enzyme, Kinase-Glo Plus ATP luminescence, 45 min; Q57TT1; note: nearly all actives have a fitted effect of over 50% in size
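Assay buffer: 50 mM TEA pH 7.2, 100 mM KCl, 10 mM MgCl2, 0.05% BSA, 0.01% Tween-20. Pyruvate kinase from T. brucei plus substrate met compound, then ADP (130 uM final). Luminescence was read post 45 min RT.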
An asterisk follows results filed as active; ? = inconclusive; · = no result given. Unless noted, calls come from the whole dose curve; as a rule, active = well fitted curve in the direction sought with a large enough effect; inconclusive = small, poorly fitted or top-dose-only effect, or another doubt; inactive = no such curve, though single readings can be large; an effect the other way counts as inactive or inconclusive. Unless noted, % is set by controls: 0 for no effect and ±100 for the full control effect; potency is the fitted concentration of half-maximal effect.

SMILES | FBPA Giardia inh | LmPK inh | AmpC no deterg | AmpC inh detg | RE007 growth inh | Tb PYK inh
Cc1ccc2nsnc2c1NS(=O)(=O)c1c(C)ccc2nsnc12 | ? | 13% | -42% | -11% | -12% | -2%
Cc1[nH]c(=S)c(C#N)c(-c2ccccc2)c1C(=O)Nc1ccccc1 | ? | 13% | -53% | 2% | 15% | ?
O=S(=O)(c1cc(O)ccc1O)c1cccc2c(S(=O)(=O)c3cc(O)ccc3O)cccc12 | · | · | 20µM* | -10% | 12% | ?
S=c1[nH]nc(-c2ccc(Cl)cc2)n1/N=C/c1ccco1 | 3% | -7% | -25% | -3% | 1% | 4µM*
COc1ccc(/C=N/NC(=O)c2nn(-c3ccccc3)c(=O)c3c(N)scc23)cc1 | 2.5µM* | 7% | -42% | 1% | -17% | -10%
Cc1cccc(C(=O)Nc2ccc3nc(SCC(=O)N4CCCC4)sc3c2)c1 | · | · | · | -4% | · | 1%
CCn1nc(/C=C/c2ccccc2)nc2c(=O)n(C)c(=O)nc1-2 | 1% | 5% | -27% | -6% | 28µM* | -10%
CCCCCCCCCCCCCCCC[n+]1cccc2ccccc21 | 3% | -7% | 177% | -5% | 11µM* | -23%
COC(=O)/C=c1/sc2nc3ccccc3n2c1=O | -1% | -25% | -34% | 45µM* | -22% | ?
Nc1nnc2c(n1)CCCC2 | ? | -3% | 0.16µM* | -1% | 4% | 0%
COc1ccc(CNC(=O)C2CCN(c3nc4ccc(C)cc4[nH]3)CC2)cc1 | · | · | · | 15% | · | 2%
C=C1N(C)c2cc([N+](=O)[O-])c(N)cc2C1(C)C | 4.5µM* | -8% | -42% | 3% | -28% | -15%
CCOC(=O)C(CC)N1CCN(Cc2ccc(F)cc2)C(=O)C1=O (stereo not drawn) | · | · | · | 9% | · | -2%
Cc1cc(C)cc(NC(=O)C(OC(=O)c2ccc(NC(=O)CC#N)cc2)c2ccccc2)c1 (stereo not drawn) | · | · | 11µM* | -10% | 25% | 4%
S=c1[nH]nc(-c2ccc(Cl)cc2)n1/N=C/C=C/c1ccco1 | -1% | -9% | 16µM* | -6% | -1% | ?
CCC1CCCCN1C(=O)Cn1c(=O)n(CCCCCC(=O)NCc2ccccc2Cl)c(=O)c2sccc21 (stereo not drawn) | · | · | · | 22% | · | -5%
O=C(N/N=C/c1ccc(N2CCOCC2)o1)c1cccc([N+](=O)[O-])c1 | ? | -3% | -26% | -1% | 3% | 13µM*
O=C(c1c[nH]c(=O)n(-c2ccccc2)c1=O)N1CCc2ccccc21 | 3% | 1% | -19% | 0% | 1% | 3%
COc1ccc(Nc2nnc(-c3ccc(C)c(S(=O)(=O)N4CCOCC4)c3)c3ccccc23)cc1 | · | · | · | 9% | · | -1%
O=C(Nn1c(C2CCCCC2)nc2ccccc2c1=O)c1ccc([N+](=O)[O-])cc1Cl | 5% | 2% | 14µM* | -10% | -5% | 3%
COc1ccccc1-c1nc(C(=O)NCC2CCCO2)cc2c1[nH]c1ccccc12 (stereo not drawn) | -14% | -7% | 45% | -16% | -1% | -10%
Cc1cc(C)c(S(=O)(=O)Nc2ccc[nH]c2=O)c(C)c1 | 5.6µM* | 5% | -10% | 0% | 18% | -14%
Fc1ccccc1-n1c(-c2ccc3ccccc3n2)n[nH]c1=S | -23% | -12% | -41% | ? | -17% | ?
O=C(O)c1ccc2c3n(nc2c1)-c1ccc(Cl)cc1CO3 | -5% | ? | -30% | 0% | -5% | -9%
CC(c1ccc(Cl)cc1)n1c(-c2ccc3ccccc3n2)n[nH]c1=S (stereo not drawn) | 4% | 2% | -35% | 5% | -1% | -27%
SMILES | FBPA Giardia inh | LmPK inh | AmpC no deterg | AmpC inh detg | RE007 growth inh | Tb PYK inh
C=C(C)C1CC=C(C)/C(=N/NC(=O)c2ccccc2[N+](=O)[O-])C1 (stereo not drawn) | 0% | -15% | 16µM* | 5% | -21% | 5%
COc1ccccc1N1CCN(S(=O)(=O)c2c(C)sc3ncn(CC(=O)N(C)c4ccc(Cl)cc4)c(=O)c23)CC1 | · | · | · | 0% | · | 1%
COc1ccc(-c2c(C)nn3c(N4CCN(c5ccccc5)CC4)cc(C)nc23)cc1OC | · | · | · | ? | · | -8%
Cc1ccc(C)c(N2CCN(C(=O)c3c(C)oc4nc(C)nc(N5CCOCC5)c34)CC2)c1 | · | · | · | -9% | · | 5%
COc1cccc2cc(C(C)=O)c(=O)oc12 | 1% | -1% | -11% | ? | -15% | 2%
CC(C)(Oc1ccc(Cl)cc1)C(=O)Nc1nnc2n1CCS2 | · | · | · | -7% | · | 1%
CCOCCCNC(=O)c1ccc2c(=O)n(CCc3ccc(OC)c(OC)c3)c(=O)[nH]c2c1 | · | · | · | -7% | · | 1%
COCCNc1cc(C)nc2cc(-c3ccc(C)cc3)nn12 | -12% | 1% | 37% | 2% | ? | 0%
Cc1ncoc1C(=O)Nc1nccs1 | -7% | -7% | -17% | 5% | -2% | 1%
CC1CCN(S(=O)(=O)c2ccc(C(=O)Nc3nnc(-c4ccco4)o3)cc2)CC1 | -29% | 5% | -32% | -4% | 2% | -1%
O=C1CC(N2CCN(c3ccc(Cl)cc3)CC2)C(=O)N1c1ccc(F)cc1 (stereo not drawn) | -2% | -1% | 29% | 0% | 3% | 3%
O=C1[C@@H]2C(c3cccnc3)=NO[C@@H]2C(=O)N1c1ccc2ccccc2c1 | -3% | -2% | -23% | -6% | 14µM* | -8%
Cc1ccccc1NS(=O)(=O)c1cc(C(=O)NCCC2=CCCCC2)ccc1C | -6% | 1% | 10µM* | ? | -3% | 7%
O=[N+]([O-])c1ccc(N2CCNCC2)cc1NCc1ccco1 | 3% | -1% | 18µM* | -11% | · | 34%
Cc1cc(C)c(S(=O)(=O)NCC23C=CC(O2)C2C(=O)N(c4ccccc4)C(=O)C23)c(C)c1 (stereo not drawn) | · | 3% | 40% | -15% | 22µM* | -20%
Cc1ccc(/C=C2\C(=O)NC(=S)N(c3ccc(F)cc3)C2=O)s1 | 0% | -2% | ? | ? | 2% | ?
S=C(Nc1ccc2c(c1)OCO2)Nc1ccc2c(c1)OCO2 | -27% | -3% | -4% | ? | -29% | -19%
Cc1ccc(Cl)cc1N1CCN(C(=O)c2cn(C)c3ccc(S(=O)(=O)N4CCC(C)CC4)cc3c2=O)CC1 | · | · | · | 2% | · | -2%
O=C1CC(N2CCCN(C3CC(=O)N(c4ccc(F)cc4)C3=O)CC2)C(=O)N1c1ccc(F)cc1 (stereo not drawn) | -1% | -1% | 2% | -8% | 4.5µM* | -9%
CN(C)c1ccc(NC(=O)Cn2cc(S(=O)(=O)Cc3ccccc3Cl)c3ccccc32)cc1 | · | · | · | 4% | · | -10%
CSc1ccc(C=NNc2ccc(S(=O)(=O)Nc3ccccc3C(=O)O)cc2[N+](=O)[O-])cc1 | · | · | -35% | · | 4% | -2%
Cc1[nH]c(=S)c(C#N)c2c1CCCC2 | 11% | 5% | -39% | ? | 69% | 3.5µM*
